13 compounds from PubChem BioAssay can be followed below.

Molecules are shown by their SMILES. A number with no mark means an inactive call. The list shows a part of the results. Calls of active or inactive are those of the source. Unless noted, no stated cut-off is given here; in the data, active means activation above about 20%; inactive means the rest.

Test [1] deals with Peroxisome proliferator-activated receptor gamma (Homo sapiens) (UniProt P37231). Put plainly: agonists of PPARgamma SRC-2 coactivator recruitment, confirmation, biochemical, HTS (AID 1297; in the data active means activation above about 22%;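 further: 0% = vehicle alone and 100% = reference agonist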). The settings on record: biochemical SRC-2 recruitment by PPARgamma; at 8 µM; hits give high values.
Sequence of Peroxisome proliferator-activated receptor gamma (Homo sapiens) (P37231 whole entry, looked up): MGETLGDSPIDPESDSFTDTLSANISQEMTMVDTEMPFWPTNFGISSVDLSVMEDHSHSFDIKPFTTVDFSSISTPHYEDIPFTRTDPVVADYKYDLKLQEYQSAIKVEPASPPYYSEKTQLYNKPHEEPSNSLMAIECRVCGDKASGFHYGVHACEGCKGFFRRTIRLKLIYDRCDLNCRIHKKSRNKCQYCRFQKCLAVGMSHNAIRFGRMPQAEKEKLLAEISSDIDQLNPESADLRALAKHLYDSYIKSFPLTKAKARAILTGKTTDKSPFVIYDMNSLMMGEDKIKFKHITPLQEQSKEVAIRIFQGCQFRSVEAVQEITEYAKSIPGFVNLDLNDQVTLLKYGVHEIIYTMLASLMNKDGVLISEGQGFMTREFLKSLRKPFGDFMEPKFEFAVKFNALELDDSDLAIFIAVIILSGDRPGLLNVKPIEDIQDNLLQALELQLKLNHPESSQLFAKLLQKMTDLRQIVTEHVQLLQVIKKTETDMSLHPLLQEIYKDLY
For test [2] the target is unchanged. Put plainly: PPARgamma agonists recruiting SRC-1 coactivator, confirmation, biochemical (AID 1300).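 Further: 0% = vehicle wells and 100% = reference agonist.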 The settings on record: PPARgamma–SRC-1 coactivator recruitment biochemical assay; at 8 µM; hits give high values.
Test [3] concerns the target Peroxisome proliferator-activated receptor gamma (Homo sapiens) + Nuclear receptor coactivator 3 (Homo sapiens) (UniProt P37231+Q9Y6Q9). In words: PPARgamma-driven SRC-3 coactivator recruitment agonists, confirmation, biochemical (AID 1301; in the data active means activation above about 24%;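 further: 0% = vehicle wells and 100% = reference agonist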). The settings on record: biochemical PPARgamma-SRC-3 coactivator recruitment, agonist mode; at 8 µM; hits give high values.
The target of test [4] is Sphingosine 1-phosphate receptor 4 (Homo sapiens) (UniProt O95977). In words: S1P4 receptor antagonists, human, confirmation, cell-based (AID 1524; in the data active means inhibition above about 30%). The settings on record: S1P4-expressing cell line, antagonist mode, reporter read-out; at 4.98 µM; hits give high values.
Sequence of Sphingosine 1-phosphate receptor 4 (Homo sapiens) (O95977 whole entry, looked up): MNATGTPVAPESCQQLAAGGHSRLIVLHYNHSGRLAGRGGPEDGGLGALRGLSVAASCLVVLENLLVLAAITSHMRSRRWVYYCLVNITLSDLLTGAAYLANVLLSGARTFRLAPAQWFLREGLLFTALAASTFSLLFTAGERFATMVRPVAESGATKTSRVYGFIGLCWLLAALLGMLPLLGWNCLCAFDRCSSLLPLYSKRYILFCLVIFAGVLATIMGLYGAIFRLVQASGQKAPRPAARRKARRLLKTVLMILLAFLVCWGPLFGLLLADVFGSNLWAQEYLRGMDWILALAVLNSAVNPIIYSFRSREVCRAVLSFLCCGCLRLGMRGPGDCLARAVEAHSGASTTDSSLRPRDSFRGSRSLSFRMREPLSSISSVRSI
The target in test [5] is Sphingosine 1-phosphate receptor 1 (Homo sapiens) (UniProt P21453). In words: S1P1 receptor antagonists, human, counter-screen for S1P4 antagonist project, cell-based (AID 1564; in the data active means inhibition above about 40%;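 further: receptor stimulated with S1P near its EC80; 0% = agonist stimulated wells and 100% = vehicle only wells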). To be noted: cell-based S1P1 antagonist counterscreen, at 4.98 µM, hits give high values.
Sequence of Sphingosine 1-phosphate receptor 1 (Homo sapiens) (P21453 whole entry, looked up): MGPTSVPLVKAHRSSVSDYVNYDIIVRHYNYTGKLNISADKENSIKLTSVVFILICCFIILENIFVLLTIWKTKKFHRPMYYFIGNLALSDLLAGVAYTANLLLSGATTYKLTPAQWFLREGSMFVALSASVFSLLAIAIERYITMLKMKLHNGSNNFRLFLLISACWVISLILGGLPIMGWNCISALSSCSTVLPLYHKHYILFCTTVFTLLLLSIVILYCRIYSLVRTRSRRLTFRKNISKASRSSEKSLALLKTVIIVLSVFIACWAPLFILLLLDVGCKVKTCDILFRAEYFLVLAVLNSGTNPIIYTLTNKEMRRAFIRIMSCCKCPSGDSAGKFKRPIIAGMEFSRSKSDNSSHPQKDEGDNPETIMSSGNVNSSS
In test [6] the target is Galanin receptor type 2 (Homo sapiens) (UniProt O43603). Put plainly: GALR2 antagonists, retest of hits, confirmation, cell-based (AID 866; in the data active means inhibition above about 27%;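 further: cells stimulated with galanin at about its EC80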). The settings on record: GALR2-expressing cells, antagonist mode, at 4 µM, hits give high values.
A short description of test [7]: inhibitors of NFAT-driven beta-lactamase reporter, confirmation, counter-screen for GALR2 antagonist project, CHO NFAT-bla cells, FRET readout (AID 867;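 active means inhibition above the mean inhibition across tested compounds plus 3 SD, cut at about 27% in these data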;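 further: 0% = 500 nM thapsigargin stimulated wells and 100% = unstimulated BSA only wells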). To be noted: thapsigargin-stimulated, at 4.2 µM, hits give high values. (A counterscreen serves to expose hits that act by an unwanted route or on another target.)
For test [8], the target named is Neuropeptide Y receptor type 2 (Homo sapiens) (UniProt P49146). In words: NPY-Y2 potentiators or agonists, confirmation, cell-based (AID 1539; in the data active means activation above about 33%). The settings on record: cell-based NPY-Y2 potentiator/agonist assay; at 3.6 µM; hits give high values.
Sequence of Neuropeptide Y receptor type 2 (Homo sapiens) (P49146 whole entry, looked up): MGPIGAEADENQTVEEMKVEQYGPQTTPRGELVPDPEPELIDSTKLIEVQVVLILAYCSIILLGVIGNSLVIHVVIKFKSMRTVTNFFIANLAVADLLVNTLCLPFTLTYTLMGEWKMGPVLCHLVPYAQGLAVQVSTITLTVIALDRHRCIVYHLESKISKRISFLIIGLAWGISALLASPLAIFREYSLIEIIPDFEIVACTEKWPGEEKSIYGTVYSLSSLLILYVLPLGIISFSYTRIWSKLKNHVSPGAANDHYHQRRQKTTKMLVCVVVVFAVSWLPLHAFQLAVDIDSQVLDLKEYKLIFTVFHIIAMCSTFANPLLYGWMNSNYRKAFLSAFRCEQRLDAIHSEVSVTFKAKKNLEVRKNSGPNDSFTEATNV
Test [9] concerns the target Neuropeptide Y receptor type 1 (Homo sapiens) (UniProt P25929). Put plainly: NPY-Y1 potentiators or agonists, counter-screen for NPY-Y2 potentiator project, cell-based, fluorescence (AID 1651; in the data active means activation above about 45%;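 further: cells stimulated with submaximal NPY then isoproterenol with phosphodiesterase inhibitor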). To be noted: Y1 HEK293-CNG cells, membrane potential fluorescence; at 3.6 µM; hits give high values.
Test [10] has the same target. Put plainly: NPY-Y1 direct agonists, selectivity assay for NPY-Y2 potentiator project, cell-based, fluorescence (AID 1702;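 active means activation above the mean of DMSO-only control wells plus 3 SD, cut at about 18% in these data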;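 further: cells stimulated with 1 µM isoproterenol plus the PDE inhibitor Ro 20-1724; 0% = isoproterenol with DMSO and no NPY and 100% = 40 nM NPY; Y1 agonists lower the membrane potential dye signal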). The settings on record: HEK293 Y1-CNGC, membrane potential fluorescence, agonism; at 3.6 µM; hits give high values.
Test [11] in a line: CNGC cAMP sensor activity inhibitors, counter-screen for NPY-Y2 potentiator project, cell-based, HEK293-CNG parental, membrane potential fluorescence (AID 1703;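 active means inhibition above the control-well mean plus 3 SD of those wells, cut at about 22% in these data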;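 further: 0% = DMSO with isoproterenol and 100% = DMSO without isoproterenol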). The settings on record: isoproterenol cAMP, at 3.6 µM, hits give high values.
Test [12] has as its target Neuropeptide Y receptor type 2 (Homo sapiens) (UniProt P49146). Put plainly: NPY-Y2 direct agonists, counter-screen for NPY-Y2 potentiator project, cell-based, fluorescence (AID 1710;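 active means activation above the mean of solvent-only control wells plus 3 SD, cut at about 10% in these data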;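 further: cells stimulated by isoproterenol with no NPY added so direct agonism is tested; 0% = DMSO with isoproterenol alone and 100% = NPY at EC100 plus isoproterenol; agonism lowers probe fluorescence through less cAMP and CNG channel opening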). The settings on record: HEK293 Y2/CNGC cells, membrane potential fluorescence, agonist mode; at 3.6 µM; hits give high values.
A short description of test [13]: KLF5 expression inhibitors, confirmation, DLD-1 cells, luminescence (AID 1834;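 active means inhibition above a set limit taken from the earlier primary screen, cut at about 63% in these data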;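 further: 0% = DMSO wells and 100% = LY294002 at 200 µM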). The settings on record: DLD-1 KLF5 promoter firefly luciferase reporter, at 4 µM, hits give high values. For orientation: In a reporter assay the amount or activity of a reporter protein is the signal.
Test [14] is described as follows: cytotoxicity in rat IEC-6 cells, cytotoxicity control for KLF5 inhibitor project, cell-based, luminescence, triplicate (AID 1905; in the data active means inhibition above about 23%;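 further: cells exposed to compounds for 48 hours before viability read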). The settings on record: IEC-6 rat intestinal cells, viability luminescence; at 4 µM; hits give high values.
Test [15] has as its target Oxytocin receptor (Homo sapiens) (UniProt P30559). Put plainly: human OXTR agonists, confirmation, fluorescence, CHO-OTR cells, triplicate (AID 434963;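 active means mean activation above about 20% derived from the earlier single-dose screen, limit read from the data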;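 further: peak over minimum fluorescence ratio per well during a 100 second FLIPR read; 0% = DMSO alone and 100% = oxytocin high control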). The settings on record: Fluo-8 calcium fluorescence, agonist, at 3 µM, hits give high values.
For test [16], the target named is Vasopressin V1a receptor (Homo sapiens) (UniProt P37288). Put plainly: V1a receptor agonists, calcium signal, counter-screen for OXTR agonist project, triplicate, fluorescence, CHO-V1R cells (AID 434991;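 active means mean activation over triplicate exceeds the hit threshold set in the earlier primary screen, cut at about 20% in these data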;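 further: peak over basal fluorescence ratio within a 100 second read; 0% = DMSO alone and 100% = 3 nM vasopressin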). To be noted: Fluo-8 calcium fluorescence, at 3 µM, hits give high values.
In test [17] the target is Nuclear receptor coactivator 3 (Homo sapiens) (UniProt Q9Y6Q9). In words: SRC3 coactivator transcriptional activity inhibitors, confirmation, cell-based, luminescence, quadruplicate (AID 588792;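 active means mean inhibition over 43.08%, the solvent-only control mean plus 3 SD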;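 further: 0% = DMSO treated cells and 100% = gossypol at 36 µM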). To be noted: HEK293 GAL4-SRC3 luciferase reporter, at 3.6 µM, hits give high values.
Sequence of Nuclear receptor coactivator 3 (Homo sapiens) (Q9Y6Q9 whole entry, looked up, the tested form may be a part): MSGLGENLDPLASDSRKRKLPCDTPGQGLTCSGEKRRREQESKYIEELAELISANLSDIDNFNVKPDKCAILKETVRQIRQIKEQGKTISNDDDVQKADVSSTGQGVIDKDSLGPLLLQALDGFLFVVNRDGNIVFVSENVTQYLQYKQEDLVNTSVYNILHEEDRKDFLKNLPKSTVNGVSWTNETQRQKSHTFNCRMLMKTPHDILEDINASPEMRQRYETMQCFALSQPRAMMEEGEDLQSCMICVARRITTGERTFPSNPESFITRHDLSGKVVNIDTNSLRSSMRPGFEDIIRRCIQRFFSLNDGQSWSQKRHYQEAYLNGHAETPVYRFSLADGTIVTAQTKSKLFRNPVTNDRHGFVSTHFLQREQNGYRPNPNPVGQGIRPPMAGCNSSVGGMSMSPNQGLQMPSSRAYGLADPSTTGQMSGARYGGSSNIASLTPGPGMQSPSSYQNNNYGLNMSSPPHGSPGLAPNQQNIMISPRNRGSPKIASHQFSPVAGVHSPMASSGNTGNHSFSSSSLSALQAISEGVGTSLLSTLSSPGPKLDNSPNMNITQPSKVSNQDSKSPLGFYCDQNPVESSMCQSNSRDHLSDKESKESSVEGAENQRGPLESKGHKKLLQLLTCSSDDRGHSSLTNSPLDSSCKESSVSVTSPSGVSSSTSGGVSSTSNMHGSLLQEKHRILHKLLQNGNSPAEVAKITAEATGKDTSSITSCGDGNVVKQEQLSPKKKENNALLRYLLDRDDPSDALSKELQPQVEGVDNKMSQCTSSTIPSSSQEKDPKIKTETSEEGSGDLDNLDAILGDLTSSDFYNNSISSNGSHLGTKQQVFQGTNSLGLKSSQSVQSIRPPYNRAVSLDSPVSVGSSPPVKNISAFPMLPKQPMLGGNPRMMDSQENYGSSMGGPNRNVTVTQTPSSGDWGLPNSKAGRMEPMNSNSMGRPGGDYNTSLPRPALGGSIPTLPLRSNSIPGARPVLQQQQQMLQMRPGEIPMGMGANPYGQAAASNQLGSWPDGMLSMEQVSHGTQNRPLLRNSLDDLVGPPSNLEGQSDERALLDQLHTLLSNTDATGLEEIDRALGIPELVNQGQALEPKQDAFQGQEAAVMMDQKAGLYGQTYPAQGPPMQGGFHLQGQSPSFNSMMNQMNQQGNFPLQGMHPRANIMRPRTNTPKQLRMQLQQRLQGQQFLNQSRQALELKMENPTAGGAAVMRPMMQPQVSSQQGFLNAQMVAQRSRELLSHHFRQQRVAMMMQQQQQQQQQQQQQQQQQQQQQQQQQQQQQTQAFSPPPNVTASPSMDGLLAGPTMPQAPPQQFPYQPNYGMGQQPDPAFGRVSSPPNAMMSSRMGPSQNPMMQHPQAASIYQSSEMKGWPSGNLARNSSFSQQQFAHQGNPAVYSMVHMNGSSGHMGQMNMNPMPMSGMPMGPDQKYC
The test system of test [18] is transactivating tegument protein VP16 (Human herpesvirus 1), Gal4-VP16 luciferase reporter. In words: VP16 transactivation inhibitors, counter-screen for SRC3 inhibitor project, cell-based, luminescence, high throughput (AID 588794; in the data active means inhibition above about 30%). The settings on record: mammalian cells, VP16-driven luciferase reporter luminescence; at 3.6 µM; hits give high values.
The target of test [19] is Nuclear receptor coactivator 1 (Homo sapiens) (UniProt Q15788). In words: SRC1 coactivator transcriptional activity inhibitors, confirmation, cell-based, luminescence, quadruplicate (AID 588820;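 active means mean inhibition above 46.68%, the untreated control wells mean plus 3 SD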;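 further: 0% = DMSO wells and 100% = gossypol 36 µM treated wells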). To be noted: HEK293 GAL4-SRC1 luciferase reporter, at 3.6 µM, hits give high values.
Test [20] can be described thus: VP16 transactivation inhibitors, counter-screen for SRC1 inhibitor project, cell-based, luminescence, high throughput (AID 588824; in the data active means inhibition above about 25%). The settings on record: cell-based VP16 transactivation luciferase luminescence; at 3.6 µM; hits give high values.
Test [21] deals with Photoreceptor-specific nuclear receptor (Homo sapiens) (UniProt Q9Y5X4). Put plainly: NR2E3 agonist confirmation in cells, cell-based, luminescence, CHO-S two-hybrid (AID 624378;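 active means average inhibition above a cutoff equal to the mean inhibition of all tested compounds plus one SD, cut at about 70% in these data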;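 further: 0% = DMSO in NR2E3 cells and 100% = DMSO in cells lacking NR2E3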). The settings on record: CHO-S mammalian two-hybrid NR2E3-NCOR, luciferase luminescence; at 3.98 µM; hits give high values.
Sequence of Photoreceptor-specific nuclear receptor (Homo sapiens) (Q9Y5X4 whole entry, looked up, the tested form may be a part): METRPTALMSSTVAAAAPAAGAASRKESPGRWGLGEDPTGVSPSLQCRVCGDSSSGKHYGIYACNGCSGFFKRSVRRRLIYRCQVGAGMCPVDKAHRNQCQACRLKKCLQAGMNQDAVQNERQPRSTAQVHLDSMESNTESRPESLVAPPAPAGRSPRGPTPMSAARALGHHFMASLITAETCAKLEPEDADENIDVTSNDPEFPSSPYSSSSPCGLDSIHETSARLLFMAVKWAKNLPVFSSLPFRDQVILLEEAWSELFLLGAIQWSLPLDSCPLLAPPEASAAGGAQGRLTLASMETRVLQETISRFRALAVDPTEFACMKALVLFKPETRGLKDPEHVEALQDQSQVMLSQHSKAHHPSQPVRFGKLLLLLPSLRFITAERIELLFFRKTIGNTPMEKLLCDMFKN
Test [22] is described as follows: GAL4-VP16 reporter modulators, confirmation, counter-screen for NR2E3 agonist project, cell-based, luminescence, CHO-S, high throughput (AID 624379;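 active means mean inhibition above a cutoff equal to the average over all tested compounds plus one standard deviation, cut at about 70% in these data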;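 further: 0% = DMSO with VP16-transfected cells and 100% = DMSO with cells lacking VP16; higher means less reporter light so more repression of VP16 activity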). To be noted: CHO-S GAL4-VP16 luciferase reporter, at 3.98 µM, hits give high values.
Test [23] in a line: StAR promoter reporter inhibitors, counter-screen for LRH-1 inverse agonist project, cell-based, luminescence, high throughput (AID 651611; in the data active means inhibition above about 28%). The settings on record: StAR promoter luciferase reporter counterscreen, at 3.6 µM, hits give high values.
Test [24] addresses Nuclear receptor subfamily 5 group A member 2 (Homo sapiens) (UniProt O00482). Put plainly: LRH-1 (NR5A2) inverse agonists, retest, confirmation, cell-based, luminescence (AID 651613; in the data active means inhibition above about 42%;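 further: HEK293T cells co-transfected with LRH-1 and StAR promoter luciferase reporter; 0% = vehicle wells and 100% = parental cells lacking receptor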). The settings on record: cell-based LRH-1 luciferase reporter, inverse agonism; at 3.6 µM; hits give high values.
In test [25] the target is Steroidogenic factor 1 (Homo sapiens) (UniProt Q13285). Put plainly: SF1 (NR5A1) inverse agonists, counter-screen for LRH-1 inverse agonist project, cell-based, luminescence, high throughput (AID 651614; in the data active means inhibition above about 44%;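 further: cells cotransfected with StAR promoter reporter and SF1 expression vector; 0% = vehicle on cells with receptor and 100% = vehicle on cells lacking receptor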). To be noted: cell-based SF1 luciferase reporter, at 3.6 µM, hits give high values.
Test [26] in a line: VP16 transactivation reporter inhibitors, counter-screen for LRH-1 inverse agonist project, cell-based, luminescence, high throughput (AID 651615; in the data active means inhibition above about 33%). To be noted: Gal4-VP16 luciferase reporter cells, at 3.6 µM, hits give high values.
Test [27] can be described thus: growth loss of phage-infected RecBCD+ E. coli, confirmation, RecBCD inhibitor project, absorbance, E. coli V66, T4 gene 2 phage (AID 651982;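 active means mean inhibition over triplicates exceeding the hit threshold derived in the original primary screen, cut at about 11% in these data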). To be noted: E. coli V66 + T4 2- phage, growth OD; at 11.9 µM; hits give high values.
Test [28] in a line: E. coli viability inhibition, counter-screen for RecBCD inhibitor project, absorbance, high throughput (AID 651983; in the data active means inhibition above about 20%;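 further: E. coli strain V66 grown with compound alone and no phage infection; 0% = bacteria with DMSO vehicle only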). To be noted: absorbance (OD) growth, at 11.9 µM, hits give high values.
A short description of test [29]: growth loss of phage-infected AddAB-carrying E. coli, confirmation, counter-screen for RecBCD inhibitor project, absorbance, E. coli V3065, T4 phage (AID 651984;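 active means mean inhibition above the solvent-only control wells' mean plus 3 SD, cut at about 22% in these data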;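 further: higher means less bacterial growth from phage killing when AddAB is blocked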). The settings on record: E. coli expressing H. pylori AddAB + T4 phage, OD growth; at 11.9 µM; hits give high values; gene 2 mutant T4, recBCD-deleted host.
Test [30] in a line: Gal4-VP16 luciferase reporter inhibitors, counter-screen for COUP-TFII antagonist project, cell-based, luminescence, HEK293 (AID 687007; in the data active means inhibition above about 13%). To be noted: at 8.5 µM, hits give high values.
Test [31] has as its target COUP transcription factor 2 (Homo sapiens) (UniProt P24468). Put plainly: NR2F2 transcriptional activity inhibitors, confirmation, cell-based, luciferase reporter, HEK293, triplicate (AID 687008;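 active means mean inhibition over three repeats above a set limit taken from the earlier primary screen, cut at about 38% in these data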;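 further: 100% = cells given the luciferase reporter alone without the COUP-TF2 vector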). The settings on record: HEK293 NGFI-A luciferase reporter, luminescence; at 8.5 µM; hits give high values.
For test [32], the target named is Photoreceptor-specific nuclear receptor (Homo sapiens) (UniProt Q9Y5X4). Put plainly: NR2E3 agonists, confirmation, biochemical, TR-FRET (AID 2379). To be noted: cell-free NR2E3 corepressor release, 5 h, at 3.98 µM, hits give high values. (Time-resolved FRET reads energy transfer from a long-lived donor to a nearby acceptor.)
The target in test [33] is Peroxisome proliferator-activated receptor gamma (Homo sapiens) + Nuclear receptor corepressor 2 (Homo sapiens) (UniProt P37231+Q9Y618). In words: agonists of PPARg-NCOR2 corepressor interaction, counter-screen for NR2E3 agonist project, biochemical, TR-FRET (AID 504787; in the data active means inhibition above about 20%;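 further: 0% = DMSO vehicle and 100% = wells without protein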). To be noted: TR-FRET PPARg-NCOR2 coregulator interaction, at 3.98 µM, hits give high values.

Sequence of Peroxisome proliferator-activated receptor gamma (Homo sapiens) + Nuclear receptor coactivator 3 (Homo sapiens) (P37231 whole entry, looked up): as the sequence (P37231 whole entry, looked up) above
Sequence of Peroxisome proliferator-activated receptor gamma (Homo sapiens) + Nuclear receptor coactivator 3 (Homo sapiens) (Q9Y6Q9 whole entry, looked up): as the sequence (Q9Y6Q9 whole entry, looked up, the tested form may be a part) above
Sequence of Neuropeptide Y receptor type 1 (Homo sapiens) (P25929 whole entry, looked up): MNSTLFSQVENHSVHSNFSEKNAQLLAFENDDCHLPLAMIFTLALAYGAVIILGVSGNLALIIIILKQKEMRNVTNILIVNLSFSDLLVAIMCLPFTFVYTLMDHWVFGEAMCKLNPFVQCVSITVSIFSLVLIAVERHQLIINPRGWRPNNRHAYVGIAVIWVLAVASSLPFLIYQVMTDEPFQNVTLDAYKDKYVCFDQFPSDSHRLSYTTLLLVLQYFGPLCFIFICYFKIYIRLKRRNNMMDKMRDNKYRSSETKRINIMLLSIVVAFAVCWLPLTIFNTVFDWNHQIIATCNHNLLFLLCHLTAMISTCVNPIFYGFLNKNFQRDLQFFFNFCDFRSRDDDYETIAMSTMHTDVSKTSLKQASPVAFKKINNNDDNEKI
Sequence of Oxytocin receptor (Homo sapiens) (P30559 whole entry, looked up): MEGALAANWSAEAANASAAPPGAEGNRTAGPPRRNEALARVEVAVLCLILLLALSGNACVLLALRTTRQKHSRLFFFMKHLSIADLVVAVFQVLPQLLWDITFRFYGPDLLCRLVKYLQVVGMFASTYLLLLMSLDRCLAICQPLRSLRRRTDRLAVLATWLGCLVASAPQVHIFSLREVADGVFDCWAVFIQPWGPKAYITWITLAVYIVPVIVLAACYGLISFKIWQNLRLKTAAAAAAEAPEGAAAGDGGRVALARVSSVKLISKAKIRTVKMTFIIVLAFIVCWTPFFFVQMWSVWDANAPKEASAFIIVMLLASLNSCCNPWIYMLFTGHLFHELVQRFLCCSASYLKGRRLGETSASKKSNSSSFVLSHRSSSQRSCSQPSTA

As for `Cn1c(-c2sc3cc(C(F)(F)F)cnc3c2-c2ccccc2)n[nH]c1=S`, the values for the activation in [1], in [2] and in [3] were 89.8% (active), 67% (active) and 53.5% (active), respectively.
In the case of `O=C(O)Cc1sc(-c2ccccc2)nc1-c1cccs1`, the figures for the activation in [1], in test [2] and in [3] were 42.6% (active), 34.7% (active) and 32.9% (active), respectively.
For `CNC(=S)N1N=C(c2ccccc2)CC1c1ccc(Br)cc1` (configuration not stated), the activation in test [1] is 24.2% (active); in [2] it was 23.1% (active); in [3] it was 17.2%.
With `NC(=O)CSc1oc(-c2cccs2)nc1S(=O)(=O)c1ccccc1`, the activation in test [1] was 40.9% (active); in test [2], 34.8% (active); in test [3] it was 26.5% (active).
For orientation: inhibition means the relative decrease from the control value, in per cent. Take `CC(C)c1ccc(N2CCN(C(=O)c3ccccc3NC(=O)/C=C(\C(=O)O)c3ccccc3)CC2)cc1`: the inhibition in test [4] was 102% (active); in test [5], 62.4% (active).
Turning to `CCN(CCCNC(=O)CSc1cc(=O)n(C)c2cc(Cl)ccc12)Cc1ccccc1`, the values for the activation in [1], in test [2] and in [3] were 29.4% (active), 19.2% and 20.4%, respectively.
Turning to `O=C(NC(Nc1nc2ccc([N+](=O)[O-])cc2s1)(C(F)(F)F)C(F)(F)F)c1ccccc1`, the inhibition was 99.4% (active) in test [6]; 69.4% (active) in test [7]; 64.5% (active) in test [4]; 26.4% in test [5]; -2.45% in test [11]; 83.7% (active) in [13]. The inhibition in test [14] is 90.4% (active); in test [17] it was 69.1% (active); in [18] it was 84.5% (active); in [19] it was 38.7%; in test [20] it was 84.3% (active); in [21], 98.5% (active). Moreover, the inhibition in test [22] is 93.3% (active); in test [23], 82.9% (active); in test [24], 105% (active); in [25], 93.3% (active); in test [26] it was 86.8% (active); in test [27], 8%. The inhibition is 10.7% in test [28], 11.3% in test [29], 6.94% in test [30] and 65.9% (active) in test [31]. Also, the activation is 30.6% in [8]; -2.54% in test [9]; -9.19% in [10]; 22.1% (active) in [12]; 13% in [15]; 8.96% in [16].
As for `Cc1cc(C)nc(S/C=C/C(=O)c2ccccc2)n1`, the inhibition in [4] was 97.1% (active); in test [5] it was 19.6%.
Consider `O=C(Oc1ccccc1)Oc1ccc2c(c1)oc(=O)c1ccccc12`, for which the values for the activation in test [1], in test [2] and in test [3] were 27.9% (active), 16.1% and 19.9%, respectively. Also, the activation (reported as inhibition) in [32] is 1.72%. Further, the inhibition in test [33] was 6.42%.
As to `Cc1cc2oc(C(=O)Nc3c(C)n(C)n(-c4ccccc4)c3=O)c(C)c2cc1Cl`, the inhibition in [4] was 63.1% (active); in [5] it was 19.1%.
Consider `O=C(CSc1c2c(nc3ccc(Cl)cc13)CCCC2)NCc1ccco1`, for which the activation in [1] is 19.2%; in test [2] it was 15.5%; in test [3] it was 14.4%.
In the same order, the values of `Fc1ccc(COc2cccc(-c3n[nH]c(=S)o3)c2)cc1` are 51.6% (active), 39.9% (active) and 34% (active).
Regarding `CCOC(=O)/C=C/C(=O)OCC(=O)NC(c1ccccc1)c1ccccc1`, the inhibition in test [4] was 63% (active); in test [5], 23.2%.
